This is an account of results in PubChem BioAssay AID1508637 (National Center for Advancing Translational Sciences (NCATS), 2021).

SMILES strings stand for the structures. Results filed as inconclusive are left out. Calls of active or inactive are those of the source. Calls follow the shape of the dose curve; as a rule, active = well fitted inhibition curve with a large enough effect; inconclusive = small, poorly fitted or top-dose-only effect; inactive = flat fitted curve, though single readings scatter. Starred links: 1 amine or outer side, 2 acyl side, 3 side chain; linkers in the order of their positions; H or OH if unused. Positions of bridges follow the written chain, without caps; N, C: chain ends. Non-standard residues stand in square brackets, D forms with d. Residues, ends and D or L forms follow the SMILES beside them. Chains are numbered I, II in the order given. ξ: configuration not given here. *: point of attachment. Actinocin(9to1) = Cc1c2oc3c(C)ccc(C(=O)[*:1])c3nc-2c(C(=O)[*:2])c(N)c1=O; ξNMeV = CNC(C(=O)O)C(C)C; Cbz = O=C(OCc1ccccc1)*; Nva = CCC[CH](N)C(=O)O; ξV = CC(C)C(N)C(=O)O; Sar = CNCC(=O)O

The nature of this test: qHTS for characterization and localization of zebrafish homologs of the human ABCB1 multidrug transporter: empty vector transfected cells. The note with it: empty vector transfected control cells, CellTiter-Glo luminescence viability, 72 h; series mostly up to 46.1 µM. The source says:
The zebrafish has emerged as a potential model to study the blood-brain barrier (BBB) given its similarities with mammalian systems. However, little information has been available with regard to homologous ATP-binding cassette transporters expressed at the zebrafish BBB. Two transporters that are highly expressed at the human BBB are P-glycoprotein (P-gp, encoded by the ABCB1 gene) and ABCG2 (encoded by the ABCG2 gene). In this study, we focus on characterization of P-gp homologs in the zebrafish, which has two genes that are homologous to human ABCB1 - abcb4 and abcb5. We generated stably-transfected cell lines to determine their substrate specificities. […] Zebrafish abcb4 also colocalized with claudin 5 expression in brain endothelial cells.
A high-throughput screen was performed as previously described on empty vector transfected cells, P-gp-overexpressing MDR-19 cells and cells transfected with full-length zebrafish abcb4 (ZF Abcb4) or abcb5 (ZF Abcb5). Briefly, cells were plated into 1536-well plates at a density of 500 cells/well in 5 uL media. P-gp substrate compounds (approximately 90) selected from our previous study were then added at varying concentrations using a 1536-head pin tool (Kalypsis, San Diego, CA) and plates were incubated at 37C in 5% CO2 for 72 h. CellTiter-Glo reagent (Promega) was dispensed into the wells, incubated for 5 min and luminescence was read on a ViewLux instrument (Perkin-Elmer).
Cytotoxic compounds were defined as those that yielded a curve class of -1.1, -1.2, -2.1, -2.2, -2.3, or -2.4, a maximum response of >50% and an AC50 of < 10 uM. All compounds from screening analysis were tested in Vector (empty vector control), MDR-19 (P-gp overexpressing), zebrafish abcb4 (ZF Abcb4) and abcb5 (ZF Abcb5) expression cell lines.
1. Tobie D Lee, Olivia W Lee, Kyle R Brimacombe, Lu Chen, Rajarshi Guha, Sabrina Lusvarghi, Bethilehem G Tebase, Carleen Klumpp-Thomas, Robert W Robey, Suresh V Ambudkar, Min Shen, Michael M Gottesman, Matthew D Hall. A High-Throughput Screen of a Library of Therapeutics Identifies Cytotoxic Substrates of P-glycoprotein. Mol Pharmacol. 2019, Nov;96(5):629-640.
A general note: In qHTS, concentration-response curves come from the screen itself.
For the compound `Cn1cc(-c2[nH]c3cc(NC(=O)[C@H](N)C4CCCCC4)cc4c3c2C=NNC4=O)cn1`, the Potency is 418 nM (active).
To `CCCCc1nc2cc(C=CC(=O)NO)ccc2n1CCN(CC)CC` belongs 3320 nM (active); to `CCn1c(-c2nonc2N)nc2c(C#CC(C)(C)O)ncc(OC[C@H]3CCCNC3)c21`, 1180 nM (active).
To `C[C@@]12O[C@@H](C[C@]1(O)CO)n1c3ccccc3c3c4c(c5c6ccccc6n2c5c31)CNC4=O` belongs 2640 nM (active); to `CN(C)c1ccc(C(=C2C=CC(=[N+](C)C)C=C2)c2ccc(N(C)C)cc2)cc1`, 590 nM (active); to `Cc1c2oc3c(C)ccc(C(=O)N[C@@H]4C(=O)NC(C(C)C)C(=O)N5CCC[C@H]5C(=O)N(C)CC(=O)N(C)C(C(C)C)C(=O)O[C@@H]4C)c3nc-2c(C(=O)N[C@@H]2C(=O)NC(C(C)C)C(=O)N3CCC[C@H]3C(=O)N(C)CC(=O)N(C)C(C(C)C)C(=O)O[C@@H]2C)c(N)c1=O` (stereo not given in full) (I: T[ξV]P[Sar][ξNMeV] / II: T[ξV]P[Sar][ξNMeV]; ester I:1-I:C, II:1-II:C; linker I:N-II:N via Actinocin(9to1)), 7.4 nM (active).
For the compound `C/C=C1/NC(=O)C2CSSCCC=CC(CC(=O)NC(C(C)C)C(=O)N2)OC(=O)C(C(C)C)NC1=O` (stereo not given), the Potency is 52.6 nM (active).
Turning to `CC[C@@H]1C(=O)N(C)c2cnc(Nc3ccc(C(=O)NC4CCN(C)CC4)cc3OC)nc2N1C1CCCC1`, the Potency is 46.9 nM (active).
For `C[C@@H]1O[C@@H](O[C@H]2[C@H](O)[C@@H](O)[C@H](O[C@H]3[C@H](O[C@H]4CC[C@@]5(C)C(=CC[C@@H]6C5CC[C@]5(C)[C@@H]7[C@H](C[C@@H]65)O[C@]5(CC[C@@](C)(CO[C@@H]6O[C@H](CO)[C@@H](O)[C@H](O)[C@H]6O)O5)[C@H]7C)C4)O[C@H](CO)[C@@H](O)[C@@H]3O)O[C@@H]2CO)[C@H](O)[C@H](O)[C@H]1O` (stereo not given in full), the Potency was 353 nM (active).
To `COC[C@H](NC(=O)c1cnc(C)s1)C(=O)N[C@@H](COC)C(=O)N[C@@H](Cc1ccccc1)C(=O)[C@@]1(C)CO1` belongs 166 nM (active).
The result for `Cc1[nH]c2ccccc2c1CCNCc1ccc(/C=C/C(=O)NO)cc1` reads 235 nM (active).
To `COc1cc2c(NC3CCN(C(C)C)CC3)nc(N3CCCN(C)CC3)nc2cc1OCCCN1CCCC1` belongs 16600 nM (active); to `CCC1=CC2CN(C1)Cc1c([nH]c3ccccc13)[C@@](C(=O)OC)(c1cc3c(cc1OC)N(C)[C@H]1[C@@](O)(C(=O)OC)[C@H](OC(C)=O)[C@]4(CC)C=CCN5CC[C@]31[C@@H]54)C2` (stereo not given in full), 105 nM (active).
As to `CC[C@@H]1C(=O)N(C)c2cnc(Nc3ccc(C(=O)NC4CCC(N5CCN(CC6CC6)CC5)CC4)cc3OC)nc2N1C(C)C` (stereo not given in full), the Potency is 52.6 nM (active).
In the case of `C=CCNC1=C2CC(C)CC(OC)C(O)C(C)/C=C(\C)C(OC(N)=O)C(OC)/C=C/C=C(\C)C(=O)NC(=CC1=O)C2=O` (stereo not given), the Potency is 1480 nM (active).
The result for `Oc1ccc(-c2ccc(-c3cc(Nc4cccc(CNC5CC5)c4)n[nH]3)cc2)c(O)c1` reads 2960 nM (active); that for `CCN(CCCO)CCCOc1ccc2c(Nc3cc(CC(=O)Nc4cccc(F)c4)[nH]n3)ncnc2c1`, “inactive”; that for `CC(C)C[C@H](NC(=O)[C@H](CCc1ccccc1)NC(=O)CN1CCOCC1)C(=O)N[C@@H](Cc1ccccc1)C(=O)N[C@@H](CC(C)C)C(=O)[C@@]1(C)CO1`, 46.9 nM (active).
Consider `CCS(=O)(=O)c1cccc(-c2cc(C(=O)NC3CCN(C)CC3)c(C)c3[nH]c4ncc(C)cc4c23)c1`, for which the Potency is 2350 nM (active).
`CC(C)(C)c1cnc(CSc2cnc(NC(=O)C3CCNCC3)s2)o1`: the Potency was 1080 nM (active).
`CN(C)CCN(C)C(=O)c1ccc(NC(=O)Nc2ccc(-c3nc(N4CCOCC4)c4ccn(CC(F)(F)F)c4n3)cc2)cc1`: the Potency is 264 nM (active).
The result for `C#Cc1cccc(Nc2ncnc3cc(OC)c(OCCCCCCC(=O)NO)cc23)c1` reads 2960 nM (active); that for `N=C(N)c1ccc(OCCCCCOc2ccc(C(=N)N)cc2)cc1`, 2640 nM (active).
To `CC(NCc1ccc2c(c1)nc(NC(=O)c1ccc(-c3cn[nH]c3)s1)n2CC(C)(C)O)C(C)(C)C` (stereo not given) belongs 332 nM (active).
The result for `Cc1ccc(-c2ncn(-c3ccc(Nc4nccc(-c5cccc(N6CCOCC6)c5)n4)cc3)n2)cn1` reads 3320 nM (active); that for `CCc1c(O)cc(O)c(C(=O)c2ccc(OCCN3CCOCC3)c(OC)c2)c1CC(=O)N(CCOC)CCOC`, 743 nM (active); that for `CN(C)C1CCN(C(=O)c2ccc(NC(=O)Nc3ccc(-c4nc(N5CCOCC5)nc(N5CCOCC5)n4)cc3)cc2)CC1`, 469 nM (active).
With `CN(C)C1CCN(C(=O)c2ccc(NC(=O)Nc3nc(N4CCOCC4)nc(N4CCOCC4)n3)cc2)CC1`, the Potency is 469 nM (active).
To `COc1cccc2c1C(=O)c1c(O)c3c(c(O)c1C2=O)C[C@@](O)(C(=O)CO)C[C@H]3O[C@H]1C[C@H](N)[C@@H](O)[C@H](C)O1` belongs 105 nM (active); to `COCCn1c2c([n+](Cc3cnccn3)c1C)C(=O)c1ccccc1C2=O`, 16.6 nM (active); to `CC(=O)C1(O)Cc2c(O)c3c(c(O)c2C(OC2CC(N)C(O)C(C)O2)C1)C(=O)c1c(O)cccc1C3=O` (stereo not given), 41.8 nM (active).
In the case of `CC(C)C[C@@H](C=O)NC(=O)[C@H](CC(C)C)NC(=O)[C@H](CC(C)C)NC(=O)OCc1ccccc1` (Cbz-Leu-Leu-Leu-aldehyde), the Potency was 1320 nM (active).
With `COc1ccc(CC2C(=O)NC(C)C(=O)N(C)C3Cc4ccc(cc4)Oc4cc(ccc4OC4OC(CO)C(O)C(O)C4O)CC(C(=O)NC(C)C(=O)NC(C)C(=O)N2C)N(C)C3=O)cc1` (stereo not given), the Potency is 88.8 nM (active).
Consider `CCC(C)C(=O)OC1CC(O)C23C4OCC5(C(O)CC2C1(C)C(O)O4)C3C(=O)C(O)C1(C)C(O)(c2ccoc2)CC2OC251` (stereo not given), for which the Potency is 1100 nM (active).
For the compound `C=CCn1c(=O)c2cnc(Nc3ccc(N4CCN(C)CC4)cc3)nc2n1-c1cccc(C(C)(C)O)n1`, the Potency was 1180 nM (active).
The result for `CN(c1ncccc1CNc1nc(Nc2ccc3c(c2)CC(=O)N3)ncc1C(F)(F)F)S(C)(=O)=O` reads 4180 nM (active); that for `CC(C)C[C@H](NC(=O)[C@@H](NC(=O)c1cccc(-c2ccccc2)n1)[C@@H](C)O)B(O)O`, 74.3 nM (active); that for `CN(C)C/C=C/C(=O)Nc1cccc(C(=O)Nc2ccc(Nc3nccc(-c4cccnc4)n3)cc2)c1`, 18700 nM (active).
The result for `COc1cc2ncn(-c3cc(OCc4ccccc4C(F)(F)F)c(C(N)=O)s3)c2cc1OC` reads 1910 nM (active).
To `CCCC(C=O)NC(=O)C(CC(C)C)NC(=O)C(CC(C)C)NC(=O)OCc1ccccc1` (stereo not drawn) (Cbz-Leu-Leu-[Nva]-aldehyde; configuration not given here) belongs 1480 nM (active).
